Assay results as given in PubChem BioAssay AID686970 (National Center for Advancing Translational Sciences (NCATS), 2013).
The campaign covered roughly 360,000 compounds. About 6,000 (1.7%) were called active. Inconclusive results (about 8%) are left out. Calls follow the shape of the dose curve; as a rule, active = well fitted cell-killing curve with a large enough effect; inconclusive = small, poorly fitted or top-dose-only effect, or effect the other way; inactive = flat fitted curve, though single readings scatter. This excerpt belongs to a sample that is enriched for actives.
Potency is read from the fitted curve at half-maximal effect.

Assay: qHTS for induction of synthetic lethality in tumor cells producing 2HG: qHTS for the HT-1080-NT fibrosarcoma cell line;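 also: NT is the 2HG producing partner of a matched IDH1 knockdown line; nearly all actives have a fitted effect of over 55% in size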;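 as to activity, negative = less viability: 0% = DMSO-treated cells and -100% = media-only wells without cells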
Details: HT-1080-NT fibrosarcoma viability, CellTiter-Glo ATP luminescence, 48 h; series mostly up to 46.1 µM; activity, negative = less viability: at the top concentration
How it was run: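 A 48-hour cytotoxicity screen used HT-1080-NT cells plated 2 hours before compound delivery. ATP-based CellTiter-Glo luminescence measured viability, normalized to DMSO and no-cell controls.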
With Brc1ccc2nc(-c3ccccc3)c(Cc3ccccc3)n2c1 the “activity, negative = less viability” value was 17.3% (inactive).
With CCCCC(=O)NC(c1ccc(OC)c(OC)c1)c1ccc2cccnc2c1O (configuration not stated) the Potency was 14.6 µM (active).
For CCCc1ccc(S(=O)(=O)N2CCN(C(=O)c3cc(C)on3)CC2)cc1, the “activity, negative = less viability” value was 1.01% (inactive).
For CCOC(=O)c1[nH]ncc1CN1CCCC(C(=O)c2ccc(OC)cc2C)C1 (configuration not stated), the “activity, negative = less viability” value was 2.6% (inactive).
In the case of CCc1cc(-c2nnn(CCC3COCCO3)c2CC)ccc1-c1cn(Cc2ccc3ccccc3c2)nn1 (configuration not stated), the “activity, negative = less viability” value is reported as -13.9% (inactive).
In the case of O=C(c1ccc(N2CCCC2=O)cc1)N1CCN(c2ccc(C(F)(F)F)cc2[N+](=O)[O-])CC1, the “activity, negative = less viability” value is reported as -4.69% (inactive).
With C[C@H]1CN(c2ccc(Br)cc2)C(=O)[C@@H]1CC(=O)Nc1ccc(Br)cc1 the “activity, negative = less viability” value was -0.873% (inactive).
With O=C(N/N=C/c1ccc(Cl)cc1)c1nc2ccc([N+](=O)[O-])cc2c(=O)[nH]1 the “activity, negative = less viability” value was 7.24% (inactive).
With Nc1[nH]c(C(=O)c2ccccc2)c(-c2ccc(Br)cc2)c1C(=O)NC1CC1 the “activity, negative = less viability” value was 0.942% (inactive).
With CC(C)c1ccccc1OCC(O)CN(CC(O)COc1cccc2ccccc12)C(C)C (configuration not stated) the Potency was 18.4 µM (active).
For Fc1ccc2[nH]c3c(N4CCN(Cc5ccc6c(c5)OCO6)CC4)ncnc3c2c1, the Potency was 23.1 µM (active).
With CN(Cc1ccccc1)C(=O)CCC1CCN(C(=O)c2ccco2)CC1 the “activity, negative = less viability” value was 1.67% (inactive).
For CN(C)c1ccc(C2N(C)C(=O)c3ccccc3N2C)cc1 (configuration not stated), the “activity, negative = less viability” value was -5.29% (inactive).
For O=C(O)c1ccc(NC(=O)c2ccc(COc3ccc(Cl)cc3)o2)cc1, the “activity, negative = less viability” value was -28.6% (inactive).
With Cc1cc(NC(=O)CSc2nnnn2-c2ccc(F)cc2)no1 the “activity, negative = less viability” value was -1.26% (inactive).
With CCOC(=O)C1=CC[C@@H](c2ccccc2)N(S(=O)(=O)c2ccc(C)cc2)[C@H]1c1ccc(CC)cc1 the “activity, negative = less viability” value was -3.93% (inactive).
For Cc1cc(C)nc(N(C#N)CC(=O)Nc2ccccc2)n1, the “activity, negative = less viability” value was -1.01% (inactive).
In the case of CCOc1ccccc1NC(=O)Cn1ncc2ccc([N+](=O)[O-])cc21, the “activity, negative = less viability” value is reported as -2.56% (inactive).
For O=C(CSc1ccc(Cl)cc1)NC1CC1, the “activity, negative = less viability” value was -0.483% (inactive).
For Cn1cccc1/C=N/NC(=O)c1ccc(OC(F)(F)C(F)F)cc1, the “activity, negative = less viability” value was 9.82% (inactive).
With O=C(OC12CC3CC(CC(C3)C1)C2)c1ccc(NCc2cc(O)ccc2O)cc1 the Potency was 14.6 µM (active).
In the case of COc1cccc(-n2cc3c(c2-c2ccccc2)c(=O)n(C)c(=O)n3C)c1, the “activity, negative = less viability” value is reported as -10.2% (inactive).
With O=[N+]([O-])c1ccccc1NCc1ccccc1Cl the “activity, negative = less viability” value was -10.6% (inactive).
With CC1(C(=O)NS(=O)(=O)c2cccc(F)c2)CCN1C(=O)Cc1ccc(Cl)cc1Cl (configuration not stated) the “activity, negative = less viability” value was 8.06% (inactive).
For CC(=O)Nc1ccc(CNc2nc(NCCN(C)C)nc3cc(-c4ccccc4)sc23)cc1, the Potency was 11.6 µM (active).
With O=C(NC1CCCCC1)C(c1cc2ccccc2o1)n1c(=O)c(-c2ccco2)nc2ccccc21 (configuration not stated) the “activity, negative = less viability” value was -11.5% (inactive).
With COc1ccccc1NC(=O)C1CCCN1S(=O)(=O)c1ccc(Cl)cc1 (configuration not stated) the “activity, negative = less viability” value was -2.2% (inactive).
In the case of COc1ccc(CN2C(=O)C(CC(=O)NCc3cccc4ccccc34)CC(C(=O)N3CCOCC3)=C2C)cc1 (configuration not stated), the “activity, negative = less viability” value is reported as -1.78% (inactive).
With COc1ccc(-c2c(-c3ccc(OC)cc3O)nc(C)nc2C(F)(F)F)cc1 the “activity, negative = less viability” value was -1.91% (inactive).
For COc1cccc(/C=N/Nc2ncc(C(F)(F)F)cc2Cl)c1O, the Potency was 16.4 µM (active).
For CCC1NC(=O)c2cccnc2-n2c1nc1ccc(C)cc1c2=O (configuration not stated), the “activity, negative = less viability” value was 16.5% (inactive).
For CCN(CC)C(=O)C1=C(C)N(Cc2ccc(F)cc2)C(=O)C(CC(=O)NC2CCCC2)C1 (configuration not stated), the “activity, negative = less viability” value was -1.24% (inactive).
With CC(C)(C)CC(=O)Nc1nc(C(N)Cc2ccc(C(F)(F)F)cc2)cs1 (configuration not stated) the Potency was 16.4 µM (active).
In the case of NS(=O)(=O)c1ccc(CNC(=O)c2cc(S(=O)(=O)N3CCOCC3)ccc2N2CCCC2)cc1, the “activity, negative = less viability” value is reported as 0.267% (inactive).
In the case of Cc1cc(C)nc(S/C=C/C(=O)c2ccccc2)n1, the Potency is reported as 5.17 µM (active).
For O=C(NC1C2CC3CC(C2)CC1C3)c1ccc(N2CCNCC2)c([N+](=O)[O-])c1 (configuration not stated), the “activity, negative = less viability” value was 20.4% (inactive).
With C[C@@H]1Cn2cnc(C(=O)Nc3ccc(CNC(=O)OC(C)(C)C)cc3)c2C(=O)N1 the “activity, negative = less viability” value was 0.607% (inactive).
